For 20 molecules, growth inhibition, inhibition and outcome results are on record in PubChem BioAssay.

A short description of experiment [1]: antimalarial activity against Dd2 strain (AID 2302;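 active = growth inhibition above 50% at the single 2 µM test dose, taken to imply half-maximal potency below 2 µM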;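 note: 0% = DMSO untreated growth and 100% = chloroquine plus artemisinin killed control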). Particulars: P. falciparum Dd2 in RBCs, LDH growth readout, 72 h; at 2 µM; hits give high values.
Experiment [2] in a line: human hepatoma cell viability loss – ATP luminescence, cytotoxicity control for P. falciparum antimalarial project, primary screen (AID 2303;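 active = inhibition above 50%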;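 note: 0% = DMSO wells and 100% = digitonin-killed cells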). The note with it: HepG2 viability, 24-48 h, at 10 µM, hits give high values.
Experiment [3] deals with L-lactate dehydrogenase (Plasmodium falciparum (isolate CDC / Honduras)) (UniProt Q27743). Briefly: PfLDH activity inhibition – cell lysate, 3D7 strain, counter-screen for P. falciparum growth inhibition project (AID 2304).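 Note: 0% = vehicle and 100% = reference inhibitor.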 Particulars: P. falciparum 3D7 crude extract, LDH APAD/NBT absorbance; at 2 µM; hits give high values.
Experiment [4] in a line: inhibition of 3D7 malaria parasite growth – strain 3D7 (AID 2306).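 Note: 0% = DMSO wells and 100% = chloroquine plus artemisinin control wells.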 The note with it: P. falciparum 3D7 erythrocytic growth, LDH absorbance, 72 h; at 2 µM; hits give high values.
The target of experiment [5] is Calcium-dependent protein kinase 1 (Plasmodium falciparum (isolate 3D7)) (UniProt P62344). Nature of the experiment: PfCDPK1 kinase inhibitors, biochemical, TCAMS library (AID 1159585; cut-off not given, nearly all actives have IC50 up to about 0.98 µM;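 note: inhibitors leave more ATP so luminescence rises with inhibition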). The note with it: recombinant PfCDPK1, Kinase-Glo ATP depletion luminescence.
Experiment [6] has as its target Plasmodium falciparum protein kinase 6 (PK6, PF3D7_1337100) (UniProt Q8IDW1). Briefly: PfPK6 kinase inhibitors, biochemical, TCAMS library (AID 1159586). The note with it: recombinant PfPK6, Kinase-Glo ATP depletion luminescence.
Experiment [7] addresses Protein kinase 7 (PK7), Plasmodium falciparum 3D7 (PF3D7_0213400) (UniProt Q7YTF7). Nature of the experiment: inhibition of Plasmodium PK7 catalytic activity – biochemical, TCAMS antimalarial set, Kinase-Glo luminescence (AID 1159587). Particulars: recombinant PfPK7, Kinase-Glo ATP depletion luminescence.
For experiment [8], the target named is Calcium-dependent protein kinase 4 (Plasmodium falciparum (isolate 3D7)) (UniProt Q8IBS5). Briefly: PfCDPK4 kinase inhibitors, biochemical, TCAMS library (AID 1159588; cut-off not given, nearly all actives have IC50 up to about 0.91 µM). The note with it: recombinant PfCDPK4, Kinase-Glo ATP depletion luminescence.

Unmarked numbers belong to inactive results. For some of these results: Potency and affinity values are given separately. The source made the active and inactive calls. Unless noted, the rule behind the calls is not given here.

Chain of Calcium-dependent protein kinase 4 (Plasmodium falciparum (isolate 3D7)) (Q8IBS5 whole entry, looked up): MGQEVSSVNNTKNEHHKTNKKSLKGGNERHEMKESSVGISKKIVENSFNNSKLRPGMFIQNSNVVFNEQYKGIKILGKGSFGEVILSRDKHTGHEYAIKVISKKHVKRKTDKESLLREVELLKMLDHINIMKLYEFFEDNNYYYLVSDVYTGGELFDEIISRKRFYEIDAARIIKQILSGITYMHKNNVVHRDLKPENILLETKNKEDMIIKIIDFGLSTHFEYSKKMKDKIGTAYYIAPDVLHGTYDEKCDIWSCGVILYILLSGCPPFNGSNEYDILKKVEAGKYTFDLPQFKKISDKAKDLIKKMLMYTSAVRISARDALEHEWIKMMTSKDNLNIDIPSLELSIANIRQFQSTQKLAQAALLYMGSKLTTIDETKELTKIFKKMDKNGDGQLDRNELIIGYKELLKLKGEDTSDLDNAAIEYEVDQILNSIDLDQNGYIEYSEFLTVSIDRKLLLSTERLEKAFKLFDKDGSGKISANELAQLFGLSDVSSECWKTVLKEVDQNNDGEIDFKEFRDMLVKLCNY
Chain of Protein kinase 7 (PK7), Plasmodium falciparum 3D7 (PF3D7_0213400) (Q7YTF7 1-343): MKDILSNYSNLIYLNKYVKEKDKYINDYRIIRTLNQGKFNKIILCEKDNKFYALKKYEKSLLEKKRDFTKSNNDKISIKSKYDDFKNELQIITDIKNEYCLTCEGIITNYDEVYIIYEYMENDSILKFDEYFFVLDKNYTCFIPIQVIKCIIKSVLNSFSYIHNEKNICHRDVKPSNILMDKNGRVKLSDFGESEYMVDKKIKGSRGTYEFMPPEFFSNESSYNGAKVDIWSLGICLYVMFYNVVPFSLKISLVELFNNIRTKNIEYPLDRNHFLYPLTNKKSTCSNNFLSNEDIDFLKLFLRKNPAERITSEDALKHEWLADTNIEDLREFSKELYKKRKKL
Chain of Plasmodium falciparum protein kinase 6 (PK6, PF3D7_1337100) (Q8IDW1 1-305): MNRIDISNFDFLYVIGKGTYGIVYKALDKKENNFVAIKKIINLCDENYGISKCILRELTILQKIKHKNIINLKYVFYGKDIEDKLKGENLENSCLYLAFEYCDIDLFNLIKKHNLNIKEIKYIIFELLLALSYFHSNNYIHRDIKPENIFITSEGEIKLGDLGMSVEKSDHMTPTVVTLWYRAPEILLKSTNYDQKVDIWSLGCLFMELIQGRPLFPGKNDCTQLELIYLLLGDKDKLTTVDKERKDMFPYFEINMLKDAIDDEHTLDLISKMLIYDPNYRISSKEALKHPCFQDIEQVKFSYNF
Chain of Calcium-dependent protein kinase 1 (Plasmodium falciparum (isolate 3D7)) (P62344 whole entry, looked up): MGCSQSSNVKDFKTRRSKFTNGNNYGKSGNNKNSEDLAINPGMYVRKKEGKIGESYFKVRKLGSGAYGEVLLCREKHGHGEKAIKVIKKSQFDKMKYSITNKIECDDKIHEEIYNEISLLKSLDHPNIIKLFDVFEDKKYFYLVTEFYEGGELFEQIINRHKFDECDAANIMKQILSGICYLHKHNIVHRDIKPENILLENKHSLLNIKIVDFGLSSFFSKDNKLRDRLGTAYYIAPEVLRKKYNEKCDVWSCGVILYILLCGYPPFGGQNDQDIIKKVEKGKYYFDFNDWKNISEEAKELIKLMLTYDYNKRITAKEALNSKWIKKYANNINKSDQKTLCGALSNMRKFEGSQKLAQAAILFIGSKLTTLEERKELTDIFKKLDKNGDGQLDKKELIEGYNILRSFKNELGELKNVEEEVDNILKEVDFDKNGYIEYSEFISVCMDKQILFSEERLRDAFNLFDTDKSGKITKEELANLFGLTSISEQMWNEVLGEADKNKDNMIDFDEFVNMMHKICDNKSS
Chain of L-lactate dehydrogenase (Plasmodium falciparum (isolate CDC / Honduras)) (Q27743 whole entry, looked up): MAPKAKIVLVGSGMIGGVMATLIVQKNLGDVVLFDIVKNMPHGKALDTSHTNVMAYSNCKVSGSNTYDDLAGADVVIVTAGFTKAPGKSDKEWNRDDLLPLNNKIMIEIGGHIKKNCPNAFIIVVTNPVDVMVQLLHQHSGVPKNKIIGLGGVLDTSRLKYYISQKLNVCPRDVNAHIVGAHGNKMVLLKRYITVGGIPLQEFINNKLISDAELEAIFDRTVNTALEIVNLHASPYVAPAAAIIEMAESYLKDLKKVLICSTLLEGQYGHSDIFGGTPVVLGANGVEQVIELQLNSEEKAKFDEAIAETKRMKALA

Turning to `CC(C)C(NC(=O)c1c(F)cccc1F)C(=O)Nc1ccc(Cc2nc3ccccc3s2)cc1` (stereo not given), the growth inhibition in experiment [1] was 55% (active); in experiment [4] it was 86% (active). In addition, the results for the inhibition in experiment [2] and in experiment [3] were 0% and 6%, respectively. For the same molecule, the result in experiment [5], in experiment [6], in experiment [7] and in experiment [8] was inactive.

As to `CC(CN(C)C)C(=O)Nc1cccc(-c2cccc(-c3nc4ccccc4[nH]3)c2)c1` (stereo not given), the growth inhibition in experiment [1] is 25%; in experiment [4] it was 94% (active). For the same molecule, the inhibition was 42% in experiment [2] and -5% in experiment [3]. Further, the result in experiment [5], in experiment [6], in experiment [7] and in experiment [8] was inactive.

Take `Cc1nc(-c2ccc(-c3ccc(C(=O)Nc4ccc(-n5ccnc5)c(N5CCN(C)CC5)c4)cc3)c(C)c2)no1`: the growth inhibition in experiment [1] and in experiment [4] was 100% (active) throughout. In addition, the inhibition in experiment [2] was 34%; in experiment [3], 2%. For the same molecule, the outcome in experiment [5], in experiment [6], in experiment [7] and in experiment [8] was inactive.

For the molecule `CN1CCN(c2ccc(Nc3c(C(N)=O)cnc4cc(-c5ccoc5)ccc34)cc2C(F)(F)F)CC1`, the growth inhibition in experiment [1] is 97% (active); in experiment [4] it was 100% (active). The inhibition is 13% in experiment [2] and -9% in experiment [3]. For the same molecule, the outcome in experiment [5], in experiment [6], in experiment [7] and in experiment [8] was inactive.

Turning to `Cc1c(-c2cccc(CNCCc3ccc(Cl)cc3)c2)cnc(N)c1C`, the growth inhibition in experiment [1] was 30%; in experiment [4] it was 87% (active). Further, the values for the inhibition in experiment [2] and in experiment [3] were 9% and -5%, respectively. Further, the result in experiment [5], in experiment [6], in experiment [7] and in experiment [8] was inactive.

For `CC(C)[C@H]1C(=O)N(S(C)(=O)=O)[C@H]2CCN(C(=O)c3ccc(CN4CCCCC4)c([N+](=O)[O-])c3)[C@H]12`, the growth inhibition in experiment [1] and in experiment [4] was 100% (active) each time. For the same molecule, the figures for the inhibition in experiment [2] and in experiment [3] were 10% and 3%, respectively. Further, the result in experiment [5], in experiment [6], in experiment [7] and in experiment [8] was inactive.

`c1ccc(COc2ccc(Cn3ccc(-c4ccc(-n5ccnc5)cc4)n3)cc2)cc1` (tested in a mixture with another compound): the growth inhibition in experiment [1] is 67% (active); in experiment [4], 94% (active). The inhibition is 2% in experiment [2] and -1% in experiment [3]. For the same molecule, the result in experiment [5], in experiment [6], in experiment [7] and in experiment [8] was inactive.

`CCN(CC)CC#Cc1ccc2[nH]c(C)c(Cl)c(=O)c2c1`: the growth inhibition is 95% (active) in experiment [1] and 96% (active) in experiment [4]. For the same molecule, the inhibition in experiment [2] was 11%; in experiment [3], -6%. Further, the result in experiment [5], in experiment [6], in experiment [7] and in experiment [8] was inactive.

On to `O=C(NCCc1ccccc1)c1cc(-c2cccnc2)cnc1NCC1CC1`, for which the growth inhibition was 35% in experiment [1] and 93% (active) in experiment [4]. Further, the inhibition in experiment [2] was 3%; in experiment [3] it was 6%. The result in experiment [5], in experiment [6], in experiment [7] and in experiment [8] was inactive.

Take `CCN(CC)CCN(Cc1ccc(-c2ccc(C(F)(F)F)cc2)cc1)C(=O)Cn1c(CCc2c(F)cccc2F)nc(=O)c2ccccc21`: the growth inhibition in experiment [1] was 61% (active); in experiment [4], 102% (active). Further, the inhibition is 36% in experiment [2] and -3% in experiment [3]. Besides, the result in experiment [5], in experiment [6], in experiment [7] and in experiment [8] was inactive.

Turning to `CCN(CC)CCn1c2ccccc2c2ccc(C(=O)Nc3ccc4sc(C)nc4c3)cc21`, the growth inhibition in experiment [1] was 26%; in experiment [4], 84% (active). In addition, the results for the inhibition in experiment [2] and in experiment [3] were 97% (active) and -5%, respectively. Also, the outcome in experiment [5], in experiment [6], in experiment [7] and in experiment [8] was inactive.

Regarding `COc1cc2nc(NCc3nc4ccccc4[nH]3)nc(N)c2cc1OC`, the growth inhibition in experiment [1] is 10%; in experiment [4], 97% (active). Further, the inhibition in experiment [2] was 3%; in experiment [3] it was -2%. In addition, the result in experiment [5], in experiment [6], in experiment [7] and in experiment [8] was inactive.

As to `Cc1ccc(CNC(=O)[C@H](CCCN)Nc2cc(C)nc(NCC3CCCCC3)n2)cc1`, the results for the growth inhibition in experiment [1] and in experiment [4] were -2% and 90% (active), respectively. For the same molecule, the inhibition in experiment [2] was 1%; in experiment [3], 0%. Further, the result in experiment [5], in experiment [6], in experiment [7] and in experiment [8] was inactive.

In the case of `Cc1noc(C)c1-c1cccc(C(=O)NC2CCN(CCNC(=O)C(c3ccccc3)c3ccccc3)CC2)c1`, the growth inhibition was 74% (active) in experiment [1] and 85% (active) in experiment [4]. Moreover, the figures for the inhibition in experiment [2] and in experiment [3] were 27% and 5%, respectively. Besides, the outcome in experiment [5], in experiment [6], in experiment [7] and in experiment [8] was inactive.

In the case of `CCCOc1ccc(NC(=O)c2cccs2)cc1Cl`, the values for the growth inhibition in experiment [1] and in experiment [4] were 86% (active) and 88% (active), respectively. For the same molecule, the results for the inhibition in experiment [2] and in experiment [3] were 1% and -4%, respectively. Moreover, the outcome in experiment [5], in experiment [6], in experiment [7] and in experiment [8] was inactive.

Turning to `COc1ccccc1CN1CCC(NC(=O)c2ccc(-c3cccc(Cl)c3)s2)CC1`, the growth inhibition was 9% in experiment [1] and 84% (active) in experiment [4]. For the same molecule, the results for the inhibition in experiment [2] and in experiment [3] were 49% and -1%, respectively. For the same molecule, the result in experiment [5], in experiment [6], in experiment [7] and in experiment [8] was inactive.

Turning to `Cc1[nH]c(C)c(-c2ccc(OCCOc3ccc(C(F)(F)F)cn3)cc2)c(=O)c1Br`, the growth inhibition in experiment [1] and in experiment [4] was 97% (active) each time. In addition, the inhibition in experiment [2] is 25%; in experiment [3], 3%. Further, the result in experiment [5], in experiment [6], in experiment [7] and in experiment [8] was inactive.

Regarding `O=C(NCC1CCC(CNCCCc2ccccc2)CC1)c1cc(Cl)cc(Cl)c1` (stereo not given), the growth inhibition in experiment [1] was 13%; in experiment [4] it was 89% (active). For the same molecule, the inhibition in experiment [2] was 58% (active); in experiment [3] it was -1%. The result in experiment [5], in experiment [6], in experiment [7] and in experiment [8] was inactive.

With `COc1cccc(-c2cnc(N)c(-c3nc4ccc(F)cc4[nH]3)c2)c1`, the growth inhibition in experiment [1] is 43%; in experiment [4] it was 97% (active). Further, the inhibition in experiment [2] was 47%; in experiment [3], 5%. Moreover, the outcome in experiment [5], in experiment [6], in experiment [7] and in experiment [8] was inactive.

`Nc1nc2c(c(=O)[nH]1)CN(S(=O)(=O)c1ccc(C(=O)N[C@@H](CCC(=O)O)C(=O)O)cc1)CC2`: the growth inhibition in experiment [1] was 96% (active); in experiment [4], 95% (active). Moreover, the inhibition in experiment [2] was 49%; in experiment [3], 6%. Besides, the result in experiment [5], in experiment [6], in experiment [7] and in experiment [8] was inactive.
